Potency and outcome data for six compounds are collected here from PubChem BioAssay (Tox21).

Experiment [1] is described as follows: qHTS assay to identify small molecule antagonists of the estrogen receptor alpha (ER-alpha) signaling pathway using the BG1 cell line in the presence of 0.1 nM 17-beta-estradiol - cell viability counter screen (AID 1259241). Note: nearly all actives have a fitted effect of over 40% in size. An outline of the steps: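 The cell line endogenously expresses full-length ER-alpha and carries four EREs driving luciferase. Cells are cultured 5 days hormone-free, treated 22 hr with compounds and 0.1 nM estradiol, then viability is read by fluorescence.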
In general terms: In qHTS, concentration-response curves come from the screen itself.

A short description of experiment [2]: qHTS assay to identify small molecule antagonists of the androgen receptor (AR) signaling pathway using the MDA cell line in the presence of 0.5 nM R1881 - cell viability counter screen (AID 1259242). Note: nearly all actives have a fitted effect of over 45% in size. An outline of the steps: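 Cells seeded at 3,000/well and allowed 5 hr at 37C, 0% CO2 before compound transfer and R1881 (0.5 nM final) addition; 16 hr later, live-cell protease fluorescence indicated cytotoxicity.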

Experiment [3] has as its target Estrogen receptor (Homo sapiens) (UniProt P03372). The experiment in a line: qHTS assay to identify small molecule antagonists of the estrogen receptor alpha (ER-alpha) signaling pathway using the BG1 cell line in the presence of 0.1 nM 17-beta-estradiol (AID 1259244). Note: nearly all actives have a fitted effect of over 50% in size. Put shortly: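 Luciferase signal from VM7Luc4E2 ERE-reporter cells, co-dosed with test compound and 0.1 nM final 17beta-estradiol for 22 h, read with ONE-Glo.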

Experiment [4] is described as follows: qHTS assay to identify small molecule HDAC inhibitors (AID 1259364).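 Note: wild-type HCT-116 cells with endogenous class I/II HDAC activity; top concentration of the series differs between compounds; nearly all actives have a fitted effect of over 45% in size.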 Put shortly: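 HCT-116 wt cells, 1,500/well, overnight attach. Compounds (DMSO) 2 h, 37 °C. HDAC-Glo I/II, 30 min RT. Luminescence.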
The nature of experiment [5]: qHTS assay to identify small molecule HDAC inhibitors - cell viability counter screen (AID 1259365). Note: series mostly up to about 92 µM; nearly all actives have a fitted effect of over 50% in size. An outline of the steps:
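Viability readout: CellTiter-Glo luminescence. Wild-type HCT-116 cells, 2hr compound treatment following overnight attachment at 37 C.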

The nature of experiment [6]: qHTS assay to identify small molecule agonists of the sonic hedgehog signaling (Shh) pathway - cell viability counter screen (AID 1259366). Note: nearly all actives have a fitted effect of over 50% in size. An outline of the steps:
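Viability measured fluorometrically (CellTiter-Fluor, 1hr, 37C) in 3T3 Gli1-Luc reporter cells after 23hr compound exposure within a 24hr incubation at 37C/5% CO2.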

A short description of experiment [7]: qHTS assay to identify small molecule antagonists of the sonic hedgehog signaling (Shh) pathway - cell viability counter screen (AID 1259367). Note: nearly all actives have a fitted effect of over 55% in size. An outline of the steps:
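Fluorescence read-out (CellTiter-Fluor, 1 hr at 37C) taken after 23 hr compound treatment of 3T3 Gli1-Luc cells stimulated with conditioned medium. Cells were seeded at 2,000 per well and pre-incubated 4 hr.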

A short description of experiment [8]: qHTS assay to identify small molecule agonists of the sonic hedgehog signaling (Shh) pathway (AID 1259368; calls by dose curve;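 note: NIH/3T3-derived 3T3Gli1-Luc cells carrying a stable Gli1-driven firefly luciferase reporter; series mostly up to about 92 µM; nearly all actives have a fitted effect of over 15% in size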). Put shortly:
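Following a 24 hr incubation with DMSO-dissolved compounds at 37 C, 5% CO2, Gli1-Luc NIH/3T3-derived cells received luciferase reagent for 30 min at room temperature prior to luminescence measurement.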

Experiment [9] deals with Estrogen receptor beta (Homo sapiens) (UniProt Q92731). The experiment is described as follows: qHTS assay to identify small molecule agonists of the estrogen receptor beta (ER-beta) signaling pathway (AID 1259377; active = well fitted activation curve with a large enough effect in the signal ratio in the repeat runs, not every such curve was filed as active; the % refers to the signal ratio). Put shortly: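 A UAS-controlled beta-lactamase reporter in ER-beta-UAS-bla HEK293T cells reports receptor activation. Compounds act for 16 hr at 37C in 2% charcoal-stripped serum, and a FRET substrate is read by fluorescence after 2 hours.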

Experiment [10] has the same target. The experiment in a line: qHTS assay to identify small molecule antagonists of the estrogen receptor beta (ER-beta) signaling pathway (AID 1259378; active = well fitted inhibition curve with a large enough effect in the signal ratio in the repeat runs, not every such curve was filed as active; the % refers to the signal ratio). An outline of the steps: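 ER-beta-UAS-bla HEK293T cells in 2% charcoal-stripped FBS medium treated with compound plus 1nM final 17-beta-estradiol for 16 hr at 37C. Beta-lactamase reporter read by FRET substrate fluorescence after 2 hours at room temperature.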

Experiment [11] in a line: qHTS assay to identify small molecule agonists of the androgen receptor (AR) signaling pathway in the presence of an antagonist - cell viability counter screen (AID 1259379).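 Note: MDA-kb2 human breast cancer cells carrying an MMTV luciferase reporter; series mostly up to about 92 µM; nearly all actives have a fitted effect of over 25% in size.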 An outline of the steps:
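Each compound was tested at 15 concentrations on MDA-kb2 cells in the presence of 3.0uM nilutamide. Viability was measured by CellTiter-Fluor fluorescence after a 16 hr incubation at 37C in a CO2-free atmosphere.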

Experiment [12] is described as follows: qHTS assay to identify small molecule agonists of the estrogen receptor beta (ER-beta) signaling pathway - cell viability counter screen (AID 1259380). Note: nearly all actives have a fitted effect of over 30% in size. An outline of the steps:
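Compounds dissolved in DMSO were pin-transferred onto ER-beta-UAS-bla HEK293T cells that had settled 6 hr, and exposure ran 16 hr at 37C. Following the reporter read, CellTiter-Glo luminescence after 30 min at room temperature indicated cytotoxicity.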

Experiment [13] is described as follows: qHTS assay to identify small molecule antagonists of the estrogen receptor beta (ER-beta) signaling pathway - cell viability counter screen (AID 1259382). Note: series mostly up to about 92 µM; nearly all actives have a fitted effect of over 55% in size. Put shortly:
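CellTiter-Glo ATP luminescence measured after the LiveBLAzer read in the same wells; ER-beta-UAS-bla HEK293T cells, 16 hr compound treatment with 1nM 17-beta-estradiol agonist at 37C, 5% CO2.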

Experiment [14] concerns the target Estrogen receptor (Homo sapiens) (UniProt P03372). The experiment is described as follows: qHTS assay to identify small molecule agonists of the estrogen receptor alpha (ER-alpha) signaling pathway in the presence of an antagonist (AID 1259383; calls by dose curve; note: top concentration of the series differs between compounds; nearly all actives have a fitted effect of over 15% in size). Put shortly:
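Luminescent ERE-luciferase reporter, VM7Luc4E2 cells (endogenous ER-alpha); 10.0nM ICI-182,780 final; 15-point compound titration; 22hr at 37C; ONE-Glo, 30min RT.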

Experiment [15] is described as follows: qHTS assay to identify small molecule agonists or antagonists of the thyroid stimulating hormone receptor (TSHR) signaling pathway - wild type cell line counter screen (AID 1259384; calls by dose curve). An outline of the steps: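 Wild-type Hek293 cells, 800/well, 18 h at 37C, then compound with Ro20-1724 for 30 min RT. cAMP by HTRF (cAMP-d2/anti-cAMP cryptate), 1 h RT, fluorescence read. 15 concentrations, triplicates.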

Experiment [16] can be described thus: qHTS assay to identify small molecule antagonists of the sonic hedgehog signaling (Shh) pathway (AID 1259369; calls by dose curve; note: nearly all actives have a fitted effect of over 45% in size; note: potency is the fitted concentration of half-maximal effect). Put shortly:
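Read-out is luminescence from a firefly luciferase gene controlled by the Gli1 response element, in 3T3Gli1-Luc cells pre-incubated 4hr then exposed to compounds and conditioned medium for 24hr.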

Experiment [17] addresses Thyrotropin receptor (Homo sapiens) (UniProt P16473). The experiment in a line: qHTS assay to identify small molecule antagonists of the thyroid stimulating hormone receptor (TSHR) signaling pathway (AID 1259385; calls by dose curve; note: nearly all actives have a fitted effect of over 20% in size). An outline of the steps:
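TSHR-HEK293 cells (800/well) plated 18 h, then compounds with Ro20-1724 and TSH at 1.5 ng/mL final, 30 min at room temperature. cAMP quantified by HTRF (cAMP-d2/anti-cAMP-cryptate, 1 h); 15 concentrations in triplicate.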

SMILES strings stand for the structures. Unmarked numbers belong to inactive results. Records with an inconclusive call do not appear. Active and inactive are the calls of the source. Unless noted, calls come from the whole dose curve; as a rule, active = well fitted curve in the direction sought with a large enough effect in the repeat runs; inconclusive = weak or mixed curves; inactive = no such curve, though single readings can be large; an effect the other way counts as inactive or inconclusive.

Estrogen receptor beta (Homo sapiens), sequence (Q92731 whole entry, looked up): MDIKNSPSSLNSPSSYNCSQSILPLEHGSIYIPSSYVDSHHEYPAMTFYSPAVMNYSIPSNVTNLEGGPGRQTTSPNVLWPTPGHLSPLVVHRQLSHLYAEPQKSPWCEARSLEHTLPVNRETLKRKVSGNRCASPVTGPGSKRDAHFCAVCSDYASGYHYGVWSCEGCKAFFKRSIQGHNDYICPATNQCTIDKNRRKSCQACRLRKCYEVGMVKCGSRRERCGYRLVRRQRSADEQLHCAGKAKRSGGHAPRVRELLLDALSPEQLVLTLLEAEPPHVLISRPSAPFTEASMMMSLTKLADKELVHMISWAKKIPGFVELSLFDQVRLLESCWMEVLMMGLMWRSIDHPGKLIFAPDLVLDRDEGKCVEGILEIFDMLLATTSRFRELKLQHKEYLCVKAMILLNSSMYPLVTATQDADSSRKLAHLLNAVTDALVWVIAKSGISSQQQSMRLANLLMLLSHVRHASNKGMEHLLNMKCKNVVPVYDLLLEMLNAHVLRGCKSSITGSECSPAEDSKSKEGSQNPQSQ
Estrogen receptor (Homo sapiens), sequence (P03372 whole entry, looked up): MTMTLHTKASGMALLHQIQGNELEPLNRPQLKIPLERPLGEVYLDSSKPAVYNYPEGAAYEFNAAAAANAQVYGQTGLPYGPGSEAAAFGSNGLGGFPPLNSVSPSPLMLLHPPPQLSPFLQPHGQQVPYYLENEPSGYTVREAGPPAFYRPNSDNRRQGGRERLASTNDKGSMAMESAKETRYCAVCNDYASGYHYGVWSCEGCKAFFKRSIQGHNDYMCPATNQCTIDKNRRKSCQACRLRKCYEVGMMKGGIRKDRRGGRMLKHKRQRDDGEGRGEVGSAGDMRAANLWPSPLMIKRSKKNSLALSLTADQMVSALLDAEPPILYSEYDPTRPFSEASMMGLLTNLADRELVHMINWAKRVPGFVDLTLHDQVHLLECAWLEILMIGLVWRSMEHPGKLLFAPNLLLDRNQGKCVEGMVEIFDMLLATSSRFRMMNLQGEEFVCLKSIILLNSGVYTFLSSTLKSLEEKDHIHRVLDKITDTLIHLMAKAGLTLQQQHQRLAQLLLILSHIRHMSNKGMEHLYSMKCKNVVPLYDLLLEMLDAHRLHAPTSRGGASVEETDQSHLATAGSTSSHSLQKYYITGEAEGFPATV
Thyrotropin receptor (Homo sapiens), sequence (P16473 whole entry, looked up): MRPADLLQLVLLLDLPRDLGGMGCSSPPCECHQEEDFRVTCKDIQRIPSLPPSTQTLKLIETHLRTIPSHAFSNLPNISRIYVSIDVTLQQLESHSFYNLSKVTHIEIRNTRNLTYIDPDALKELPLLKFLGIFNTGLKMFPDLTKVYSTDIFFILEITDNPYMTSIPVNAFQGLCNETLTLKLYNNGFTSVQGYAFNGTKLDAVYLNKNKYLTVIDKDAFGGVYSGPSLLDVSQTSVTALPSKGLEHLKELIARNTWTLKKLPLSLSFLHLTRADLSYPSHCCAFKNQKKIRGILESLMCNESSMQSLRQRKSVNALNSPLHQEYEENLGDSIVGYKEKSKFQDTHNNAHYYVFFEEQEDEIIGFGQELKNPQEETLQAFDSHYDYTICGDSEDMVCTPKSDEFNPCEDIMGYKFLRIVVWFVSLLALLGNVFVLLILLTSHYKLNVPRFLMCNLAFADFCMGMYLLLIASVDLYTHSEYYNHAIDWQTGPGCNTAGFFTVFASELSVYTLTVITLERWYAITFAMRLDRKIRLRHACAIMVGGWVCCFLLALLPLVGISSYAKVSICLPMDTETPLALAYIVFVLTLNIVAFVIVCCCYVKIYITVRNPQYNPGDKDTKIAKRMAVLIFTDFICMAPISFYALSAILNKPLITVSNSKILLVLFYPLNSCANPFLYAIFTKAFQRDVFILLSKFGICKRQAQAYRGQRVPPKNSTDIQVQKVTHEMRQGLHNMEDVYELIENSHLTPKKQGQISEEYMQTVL

On to `O=P(O)(OCc1ccccc1)OCc1ccccc1`, for which the Potency result in experiment [1], in [2], in experiment [3], in experiment [4], in experiment [5] and in experiment [6] was “inactive” each time. Besides, the Potency result in experiment [7], in [9], in experiment [10], in [11], in experiment [12] and in experiment [13] was “inactive” each time. Besides, the Potency result in experiment [14] and in experiment [15] was “inactive” in each case. In addition, the outcome in experiment [8] was inactive.

For the compound `CCCCCCCCCCCC(=O)OC[C@@H](O)[C@H]1OC[C@H](OCCO)[C@H]1OCCO`, the Potency entry in [1], in [2], in experiment [3], in experiment [4], in [5] and in experiment [6] was “inactive” throughout. Also, the Potency result in [7], in experiment [16], in experiment [9], in [11], in experiment [12] and in [13] was “inactive” throughout. Moreover, the Potency entry in [14] and in [15] was “inactive” in each case. For the same compound, the call in experiment [8] was inactive.

In the case of `O=[N+]([O-])c1ccc2[nH]ncc2c1`, the Potency entry in [1], in [2], in experiment [3], in [4], in [5] and in experiment [6] was “inactive” in each case. For the same compound, the Potency result in experiment [7], in experiment [16], in experiment [9], in experiment [10], in experiment [11] and in [12] was “inactive” throughout. Further, the Potency result in experiment [13], in [14] and in experiment [17] was “inactive” in each case. In experiment [8], the compound was called inactive.

As for `CCCCCCCCCCCc1ccccc1`, the Potency result in [1], in experiment [2], in [3], in [4], in [5] and in experiment [6] was “inactive” throughout. For the same compound, the Potency result in experiment [7], in experiment [16], in experiment [11], in experiment [12], in [13] and in experiment [14] was “inactive” in each case. The Potency result in [15] and in [17] was “inactive” throughout. For the same compound, the result in [8] was inactive.

Take `CCCCCCCCO[C@@H]1O[C@H](CO)[C@@H](O)[C@H](O)[C@H]1O`: the Potency entry in [1], in experiment [2], in experiment [3], in [4], in [5] and in experiment [6] was “inactive” throughout. The Potency entry in [7], in [16], in experiment [9], in [10], in experiment [11] and in experiment [12] was “inactive” throughout. For the same compound, the Potency result in experiment [13], in experiment [14] and in experiment [15] was “inactive” each time. Further, in [8], the call was inactive.

Turning to `CCCCCCCCCCO[C@@H]1O[C@H](CO)[C@@H](O)[C@H](O)[C@H]1O`, the Potency result in experiment [1], in experiment [2], in [3], in experiment [4], in experiment [5] and in experiment [6] was “inactive” in each case. For the same compound, the Potency entry in [7], in experiment [9], in [11], in [12], in [13] and in experiment [14] was “inactive” throughout. Further, the Potency result in experiment [15] and in [17] was “inactive” in each case. In addition, the call in [8] was inactive. In addition, the Potency in experiment [16] is 61.1 µM (active).
